A selection: hits, their analogues and other compounds. The true share with any hit is near 1.6%.
KCNQ2 block = inhibitors of rat KCNQ2 potassium channel | 1.1% of 310,000 active | B-score at 10 µM | CHO-K1 KCNQ2, FluxOR thallium flux, 20 min; active compounds read low | AID 2156;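 active = fluorescence ratio B-score at most minus 3 library SDs, with starting brightness B-score within 2 library SDs, cut at about -5.5 in these data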
KCNQ2 pot = KCNQ2 (rat) channel potentiation. O88943. CHO-K1 KCNQ2, FluxOR thallium flux fluorescence; active compounds read high. B-score at 10 µM. 0.54% of 310,000 active;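 active = fluorescence ratio B-score at least 3 SD of library B-scores, with initial fluorescence B-score within 3 of them, cut at about 5.3 in these data; same plate scores as AID 2156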;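 note: B-score of peak minus minimum over baseline fluorescence ratio after K+ and Tl+ stimulus; positive B-score means potentiation of KCNQ2 with more thallium influx and brighter signal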
Kir21 conf inh = confirmation of mouse Kir2.1 potassium channel inhibitors. shares compounds with KCNQ2 pot. 41% of 2,300 active. Kir2.1-expressing cells, FluxOR thallium flux fluorescence; active compounds read low. AID 2032. Tl flux remaining, % of negative control (active compounds read low), % at 10 µM;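 active = Primary-screen hit whose thallium flux fell at least 3 control SD below untreated wells in both duplicates, with normal baseline fluorescence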;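 note: 0% = blank wells without stimulus and 100% = stimulated no-compound controls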
Target sequence (P35561 whole entry, looked up): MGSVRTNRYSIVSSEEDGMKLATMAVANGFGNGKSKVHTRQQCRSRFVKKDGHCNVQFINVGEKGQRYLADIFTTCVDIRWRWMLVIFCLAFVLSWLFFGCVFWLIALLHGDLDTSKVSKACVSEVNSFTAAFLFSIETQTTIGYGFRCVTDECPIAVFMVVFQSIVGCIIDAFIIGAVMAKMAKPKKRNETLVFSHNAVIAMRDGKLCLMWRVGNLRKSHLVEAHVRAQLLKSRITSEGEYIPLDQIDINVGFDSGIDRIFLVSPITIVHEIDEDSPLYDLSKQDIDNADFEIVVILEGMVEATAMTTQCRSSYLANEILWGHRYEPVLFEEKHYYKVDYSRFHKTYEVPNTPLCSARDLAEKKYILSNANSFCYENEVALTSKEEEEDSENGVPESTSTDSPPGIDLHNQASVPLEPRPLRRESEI
HEK293 Tl flux = alters thallium flux in parental HEK293 cells, Kir2.1 counter-screen. AID 2105. 19% of 2,300 active. FluxOR signal as % of negative control (100 = no effect), % at 10 µM. FluxOR thallium flux fluorescence; 0% = unstimulated blank wells. shares compounds with KCNQ2 pot;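 active = dye signal at least 3 control SD above or below untreated wells in both duplicates, raw fluorescence within 3, either direction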;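 note: percent is based on the flux ratio of peak minus minimum fluorescence over baseline F0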
CHO-K1 Tl ctr = parental CHO-K1 activity in KCNQ2 potentiator counter-screen | shares compounds with KCNQ2 pot | parental CHO-K1 cells, FluxOR thallium flux fluorescence; zero = vehicle mean+3SD, 100% = vehicle-minus-blank window | activity increase over 3SD of controls, % at 10 µM | 43% of 1,200 active | AID 2282;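 active = signal rise of at least 3 SD above the untreated control mean, in both duplicate wells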;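 note: counter screen of KCNQ2 potentiator hits so any rise reflects channel-independent effects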
KCNQ1 pot spec = human KCNQ1 counter-target activity of KCNQ2 potentiators | shares compounds with KCNQ2 pot | CHO KCNQ1 stable, FluxOR thallium flux fluorescence; beyond 3SD, as % of vehicle-control signal | activation over 3SD threshold, % at 10 µM | 28% of 1,200 active;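 active = fluorescence ratio rise of at least 3 SD of vehicle wells above their mean, in both replicate wells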;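 note: 0% = vehicle mean plus 3 SD and 100% = vehicle minus unstimulated blank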
KCNQ2 pot confirm = confirmation of rat KCNQ2 potassium channel potentiators; shares compounds with KCNQ2 pot; CHO-KCNQ2 cells, FluxOR thallium flux fluorescence; potentiation, less the hit threshold, % at 10 µM; 68% of 1,200 active; AID 2287;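 active = fluorescence ratio rising 3 SD or more over the vehicle control mean in both replicates, plus primary screen hit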;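 note: peak minus minimum thallium fluorescence divided by baseline after K/Tl stimulus; 0% = vehicle mean plus 3 SD and 100% = vehicle minus unstimulated blank difference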
Kir21 spec = selectivity of KCNQ2 potentiators: effect on mouse Kir2.1. shares compounds with KCNQ2 pot. HEK293 Kir2.1, FluxOR thallium flux fluorescence. activity over 3SD threshold, % at 10 µM. 2% of 1,200 active. AID 2345;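 active = fluorescence ratio rise of at least 3 SD above the vehicle-control mean, seen in both replicates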;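 note: 0% = vehicle mean plus 3 SD and 100% = vehicle minus no-stimulus blank window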
KCNQ2 W236L pot = potentiates the retigabine-insensitive rat KCNQ2 W236L mutant channel; shares compounds with KCNQ2 pot; CHO KCNQ2-W236L, automated patch clamp current; current increase over 3SD of negative controls (%), active compounds read high, % at 25 µM; 10% of 940 active; AID 2558;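 active = current increase at least 3 SD of the untreated controls above them in both duplicate recordings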
Starred values were filed as active, the others as inactive; i = inactive; · = no result given.

SMILES | KCNQ2 block | KCNQ2 pot | Kir21 conf inh | HEK293 Tl flux | CHO-K1 Tl ctr | KCNQ1 pot spec | KCNQ2 pot confirm | Kir21 spec | others
CC(C)CCN1C(=O)c2ccc(C(=O)NCC3CCCO3)cc2C1=O (centres undefined) | i | 0.35 | · | · | · | · | · | ·
O=C(/C=C/c1ccccc1Cl)c1ccccc(=O)c1O | i | 8.4* | i | 153%* | -4 | 4.1* | -6 | -45
CCN(CC)CCNCc1cc(Br)ccc1OCC(=O)NCc1ccccc1 | i | · | · | · | · | · | · | ·
COCCn1c(=S)[nH]c2sc3c(c2c1=O)CCCC3 | i | 10* | i | 326%* | -24 | 35* | 34* | -8 | KCNQ2 W236L pot=i
COc1ccc(/C=N/NC(=O)C2C(C=C(Cl)Cl)C2(C)C)c(OC)c1 (centres undefined) | i | · | · | · | · | · | · | ·
COc1ccccc1CNC(=O)c1sccc1-c1ccccc1 | i | · | 74%* | i | · | · | · | ·
CC1(C(=O)O)CCC(C(=O)NNC(=O)c2ccccc2O)C1(C)C (centres undefined) | i | 0.03 | · | · | · | · | · | ·
CCCCOc1ccc(C(=O)NCC(=O)NCC2CCCO2)cc1 (centres undefined) | i | · | · | · | · | · | · | ·
O=C(CSCc1ccccc1)N1CCN(c2ccccc2)CC1 | i | · | · | · | · | · | · | ·
O=C(Nc1ncc2c(n1)-c1ccccc1CC2)c1cccs1 | i | 9.7* | i | i | -9 | -9 | 29* | -14 | KCNQ2 W236L pot=i
COc1ccc(NC(=O)c2c3c(nc4ccccc24)CCC3)cc1 | i | · | · | · | · | · | · | ·
O=C(CN1CCOCC1)Nc1nc2ccc(F)cc2s1 | i | · | · | · | · | · | · | ·
O=c1[nH]c(=O)n(-c2cc(Br)c(O)c(Br)c2)cc1Br | i | · | · | · | · | · | · | ·
COc1ccc(C(C(=O)NC(C)(C)C)N(CCc2ccccc2)C(=O)CCC(=O)Nc2cc(C)on2)cc1 (centres undefined) | i | 1.3 | · | · | · | · | · | ·
Cc1ccccc1-c1nc(C(=O)NCC2CCCO2)cc2c1[nH]c1ccccc12 (centres undefined) | i | · | · | · | · | · | · | ·
O=C(CC(c1ccccc1)c1cc(Br)ccc1O)NCc1ccco1 (centres undefined) | i | 18* | · | · | -7 | -1 | 67* | -66 | KCNQ2 W236L pot=i
CC(C)(C)OC(=O)NCCc1nnc(SCc2cccc(Cl)c2)o1 | i | · | 26%* | i | · | · | · | ·
O=C(NC(=S)N(Cc1ccccc1)Cc1ccccc1)c1ccccc1F | i | 11* | i | 218%* | 110* | -1 | 22* | -40 | KCNQ2 W236L pot=i
c1ccc(-c2nc(N3CCNCC3)nc3ccccc23)cc1 | i | · | 50%* | i | · | · | · | ·
CC1=NN(C(=O)c2csc(C)c2C)C(O)(C(F)(F)F)C1 (centres undefined) | i | 1.9 | · | · | · | · | · | ·
CCOC(=O)C1CCN(Cc2cccc(Oc3ccccc3)c2)CC1 | i | · | 27%* | i | · | · | · | ·
CC1=NN(c2ccc(C)cc2)C(=O)/C1=C\C=C\c1ccccc1 | i | · | · | · | · | · | · | ·
O=C(Cn1cnc2cc([N+](=O)[O-])ccc2c1=O)NC1CCS(=O)(=O)C1 (centres undefined) | i | 1.5 | · | · | · | · | · | ·
Brc1ccc(CSc2nccn2-c2ccccc2)cc1 | i | · | · | · | · | · | · | ·
CC1=C/C(=C(\c2cc(C)c(O)c(Br)c2)c2ccccc2S(=O)(=O)O)C=C(Br)C1=O | i | 0.48 | · | · | · | · | · | ·
CN(CCC#N)C(=O)COC(=O)c1ccccc1OCc1ccccc1Cl | i | 2 | · | · | · | · | · | ·
Oc1c(Cl)cc(Cl)cc1C=Nc1ccccc1N1CCCC1 | i | 0.41 | · | · | · | · | · | ·
CON/C=N/C(=S)Nc1ncc(C(F)(F)F)cc1Cl | i | 12* | i | 218%* | -22 | 32* | 18* | -21 | KCNQ2 W236L pot=i
O=C(NCC(c1cccs1)N1CCOCC1)c1ccccc1NS(=O)(=O)c1cc([N+](=O)[O-])ccc1Cl (centres undefined) | i | · | · | · | · | · | · | ·
Cc1ccc(S(=O)(=O)CCC(=O)c2cccc([N+](=O)[O-])c2)cc1 | -13* | -13 | 51%* | 58%* | · | · | · | ·

High-throughput results from PubChem.
